This note sets out measurements from PubChem BioAssay.

Unmarked numbers belong to inactive results. For some of these results: Entries with a potency or affinity are not part of this list. Calls of active or inactive are those of the source. Unless noted, how the calls were made is not given here.

The nature of assay [1]: antimalarial activity against Dd2 strain (AID 2302;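 active means growth inhibition above 50% at the single 2 µM test dose, taken to imply half-maximal potency below 2 µM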;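 further: 0% = DMSO untreated growth and 100% = chloroquine plus artemisinin killed control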). The following applies: P. falciparum Dd2 in RBCs, LDH growth readout, 72 h; at 2 µM; stronger effect = higher value.
The nature of assay [2]: human hepatoma cell viability loss – ATP luminescence, cytotoxicity control for P. falciparum antimalarial project, primary screen (AID 2303;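 active means inhibition above 50%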;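 further: 0% = DMSO wells and 100% = digitonin-killed cells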). As to conditions: HepG2 viability, 24-48 h, at 10 µM, stronger effect = higher value.
Assay [3] has as its target L-lactate dehydrogenase (Plasmodium falciparum (isolate CDC / Honduras)) (UniProt Q27743). The assay can be described thus: PfLDH activity inhibition – cell lysate, 3D7 strain, counter-screen for P. falciparum growth inhibition project (AID 2304).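 Further: 0% = vehicle and 100% = reference inhibitor.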 As to conditions: P. falciparum 3D7 crude extract, LDH APAD/NBT absorbance; at 2 µM; stronger effect = higher value. On the technique in general: Counterscreens check selectivity or assay interference.

The nature of assay [4]: inhibition of 3D7 malaria parasite growth – strain 3D7 (AID 2306).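 Further: 0% = DMSO wells and 100% = chloroquine plus artemisinin control wells.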 The following applies: P. falciparum 3D7 erythrocytic growth, LDH absorbance, 72 h; at 2 µM; stronger effect = higher value.
The target of assay [5] is Calcium-dependent protein kinase 1 (Plasmodium falciparum (isolate 3D7)) (UniProt P62344). As to the kind of experiment: PfCDPK1 kinase inhibitors, biochemical, TCAMS library (AID 1159585; cut-off not given, nearly all actives have IC50 up to about 0.98 µM;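 further: inhibitors leave more ATP so luminescence rises with inhibition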). As to conditions: recombinant PfCDPK1, Kinase-Glo ATP depletion luminescence. (Kinase-Glo measures the ATP left after a reaction by luminescence.)
Sequence of Calcium-dependent protein kinase 1 (Plasmodium falciparum (isolate 3D7)) (P62344 whole entry, looked up): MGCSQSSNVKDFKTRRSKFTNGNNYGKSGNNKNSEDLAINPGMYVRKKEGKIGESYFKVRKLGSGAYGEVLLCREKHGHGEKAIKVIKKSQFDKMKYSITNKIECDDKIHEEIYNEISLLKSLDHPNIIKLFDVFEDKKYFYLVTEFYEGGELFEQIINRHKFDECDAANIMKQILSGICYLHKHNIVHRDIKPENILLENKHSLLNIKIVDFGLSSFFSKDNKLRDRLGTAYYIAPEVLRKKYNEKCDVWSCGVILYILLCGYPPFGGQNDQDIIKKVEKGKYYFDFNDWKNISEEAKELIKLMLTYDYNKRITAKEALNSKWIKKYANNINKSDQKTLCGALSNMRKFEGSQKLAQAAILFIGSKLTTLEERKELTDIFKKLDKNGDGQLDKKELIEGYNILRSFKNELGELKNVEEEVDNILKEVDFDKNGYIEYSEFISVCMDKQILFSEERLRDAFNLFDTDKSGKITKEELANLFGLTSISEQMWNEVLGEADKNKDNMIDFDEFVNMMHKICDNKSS
The target of assay [6] is Plasmodium falciparum protein kinase 6 (PK6, PF3D7_1337100) (UniProt Q8IDW1). As to the kind of experiment: PfPK6 kinase inhibitors, biochemical, TCAMS library (AID 1159586). The following applies: recombinant PfPK6, Kinase-Glo ATP depletion luminescence.
Sequence of Plasmodium falciparum protein kinase 6 (PK6, PF3D7_1337100) (Q8IDW1 1-305): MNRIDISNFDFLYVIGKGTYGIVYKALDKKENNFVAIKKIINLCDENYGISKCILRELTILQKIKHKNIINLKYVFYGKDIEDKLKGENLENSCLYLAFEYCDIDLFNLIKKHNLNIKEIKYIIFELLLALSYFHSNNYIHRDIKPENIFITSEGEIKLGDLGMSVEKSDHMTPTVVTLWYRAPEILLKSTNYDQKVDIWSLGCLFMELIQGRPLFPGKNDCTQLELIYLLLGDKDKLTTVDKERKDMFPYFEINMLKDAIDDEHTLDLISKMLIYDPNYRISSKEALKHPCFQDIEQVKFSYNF
Assay [7] has as its target Protein kinase 7 (PK7), Plasmodium falciparum 3D7 (PF3D7_0213400) (UniProt Q7YTF7). As to the kind of experiment: inhibition of Plasmodium PK7 catalytic activity – biochemical, TCAMS antimalarial set, Kinase-Glo luminescence (AID 1159587). The following applies: recombinant PfPK7, Kinase-Glo ATP depletion luminescence.
Assay [8] has as its target Calcium-dependent protein kinase 4 (Plasmodium falciparum (isolate 3D7)) (UniProt Q8IBS5). As to the kind of experiment: PfCDPK4 kinase inhibitors, biochemical, TCAMS library (AID 1159588; cut-off not given, nearly all actives have IC50 up to about 0.91 µM). The following applies: recombinant PfCDPK4, Kinase-Glo ATP depletion luminescence.

Sequence of Protein kinase 7 (PK7), Plasmodium falciparum 3D7 (PF3D7_0213400) (Q7YTF7 1-343): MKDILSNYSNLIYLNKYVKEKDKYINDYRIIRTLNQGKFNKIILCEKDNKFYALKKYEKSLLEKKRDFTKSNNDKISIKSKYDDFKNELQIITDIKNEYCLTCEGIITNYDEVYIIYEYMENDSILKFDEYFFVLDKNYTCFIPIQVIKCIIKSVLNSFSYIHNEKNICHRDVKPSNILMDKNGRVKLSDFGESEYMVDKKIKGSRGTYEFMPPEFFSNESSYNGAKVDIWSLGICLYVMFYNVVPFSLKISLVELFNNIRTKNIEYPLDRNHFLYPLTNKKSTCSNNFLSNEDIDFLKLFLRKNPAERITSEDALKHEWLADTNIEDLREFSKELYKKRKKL
Sequence of Calcium-dependent protein kinase 4 (Plasmodium falciparum (isolate 3D7)) (Q8IBS5 whole entry, looked up): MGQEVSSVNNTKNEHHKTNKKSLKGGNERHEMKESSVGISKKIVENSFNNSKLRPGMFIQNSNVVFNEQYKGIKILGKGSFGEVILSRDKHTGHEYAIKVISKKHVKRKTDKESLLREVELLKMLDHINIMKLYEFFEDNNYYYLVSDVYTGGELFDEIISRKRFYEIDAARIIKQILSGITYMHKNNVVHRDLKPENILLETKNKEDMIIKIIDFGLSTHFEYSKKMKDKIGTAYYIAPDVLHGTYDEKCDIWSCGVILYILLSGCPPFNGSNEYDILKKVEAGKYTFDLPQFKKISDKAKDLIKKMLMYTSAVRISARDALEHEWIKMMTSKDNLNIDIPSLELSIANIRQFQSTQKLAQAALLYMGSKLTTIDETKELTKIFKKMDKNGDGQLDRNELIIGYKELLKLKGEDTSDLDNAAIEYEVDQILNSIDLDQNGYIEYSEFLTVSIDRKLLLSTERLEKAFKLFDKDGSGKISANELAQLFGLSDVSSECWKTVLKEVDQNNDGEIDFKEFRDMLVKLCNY
Sequence of L-lactate dehydrogenase (Plasmodium falciparum (isolate CDC / Honduras)) (Q27743 whole entry, looked up): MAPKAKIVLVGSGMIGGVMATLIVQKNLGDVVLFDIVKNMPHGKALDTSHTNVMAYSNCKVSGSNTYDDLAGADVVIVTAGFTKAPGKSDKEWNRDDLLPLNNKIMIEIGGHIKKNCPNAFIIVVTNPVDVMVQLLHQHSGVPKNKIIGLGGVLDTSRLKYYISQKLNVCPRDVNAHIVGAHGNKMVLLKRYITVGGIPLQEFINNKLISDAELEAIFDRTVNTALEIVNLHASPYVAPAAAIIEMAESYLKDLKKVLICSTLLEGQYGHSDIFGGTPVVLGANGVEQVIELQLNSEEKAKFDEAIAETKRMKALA

As for `COc1ccc(NC(=O)CSc2nc(-c3ccccc3Cl)ns2)cc1`, the growth inhibition is 75% (active) in assay [1] and 96% (active) in assay [4]. Also, the inhibition (in general, the change of the read-out against control, counted positive when it falls) was 11% in assay [2] and 0% in assay [3]. For the same molecule, the outcome in assay [5], in assay [6], in assay [7] and in assay [8] was inactive.
`COc1ccccc1-c1csc(C(=O)NC2CCCCN(Cc3ccc(C(C)(C)C)cc3)C2)c1` (stereo not given): the growth inhibition is 8% in assay [1] and 99% (active) in assay [4]. For the same molecule, the inhibition in assay [2] was 13%; in assay [3], -5%. In addition, the result in assay [5], in assay [6], in assay [7] and in assay [8] was inactive.
On to `Cc1ccc2nc(-c3cc(-c4cccc(CCN5CCOCC5)c4)cnc3N)[nH]c2c1`, for which the growth inhibition is 99% (active) in assay [1] and 101% (active) in assay [4]. The inhibition was 50% (active) in assay [2] and -5% in assay [3]. The outcome in assay [5], in assay [6], in assay [7] and in assay [8] was inactive.
Consider `CC(C)(CNCc1cccc(Oc2cccc(C(F)(F)F)c2)c1)c1nc(-c2ccc(Cl)c(O)c2)c(-c2ccnc(N)n2)[nH]1`, for which the growth inhibition in assay [1] was 98% (active); in assay [4], 99% (active). The inhibition in assay [2] was 23%; in assay [3], 2%. The outcome in assay [5], in assay [6], in assay [7] and in assay [8] was inactive.
In the case of `Cc1nc(C)n(CC(=O)Nc2cccc(-c3cccc(-c4nc5ccc(C(F)(F)F)cc5[nH]4)c3)c2)n1`, the growth inhibition in assay [1] is 96% (active); in assay [4], 100% (active). Besides, the inhibition in assay [2] is 62% (active); in assay [3] it was -6%. Also, the result in assay [5], in assay [6], in assay [7] and in assay [8] was inactive.
Take `O=C(/C=C/c1ccccc1Cl)Nc1ccc(Br)c(OCCN2CCN(CCN3CCOCC3)CC2)c1`: the figures for the growth inhibition in assay [1] and in assay [4] were 91% (active) and 98% (active), respectively. Also, the inhibition in assay [2] is 22%; in assay [3] it was -3%. For the same molecule, the outcome in assay [5], in assay [6], in assay [7] and in assay [8] was inactive.
For `N#Cc1cccc([C@H](O)[C@@H]2CN(CCC3CCCCC3)CC[C@@]2(O)c2ccccc2)c1`, the growth inhibition in assay [1] is 100% (active); in assay [4], 98% (active). Moreover, the values for the inhibition in assay [2] and in assay [3] were -5% and 3%, respectively. Further, the result in assay [5], in assay [6], in assay [7] and in assay [8] was inactive.
With `CC(CCCC(=O)Nc1ccc(CC(C)NCCc2cccc(Cl)c2)cc1)NCCc1cccc(Cl)c1` (stereo not given), the growth inhibition was 14% in assay [1] and 101% (active) in assay [4]. The results for the inhibition in assay [2] and in assay [3] were 98% (active) and -3%, respectively. The result in assay [5], in assay [6], in assay [7] and in assay [8] was inactive.
Regarding `O=c1cc(NCCCNCc2scc3c(Cl)cc(C(F)(F)F)nc23)[nH]c2ccccc12`, the growth inhibition in assay [1] is 21%; in assay [4], 99% (active). The inhibition in assay [2] is 9%; in assay [3], -1%. Also, the outcome in assay [5], in assay [6], in assay [7] and in assay [8] was inactive.
As for `COc1cc(OC)c(OC)cc1CN1CCC2(CC1)CN(Cc1ccc(Cl)c(Cl)c1)C(=O)O2`, the growth inhibition in assay [1] is 94% (active); in assay [4], 90% (active). The inhibition in assay [2] is 8%; in assay [3] it was 3%. Moreover, the result in assay [5], in assay [6], in assay [7] and in assay [8] was inactive.
For `Oc1cc(Nc2ccnc3cc(I)ccc23)ccc1F`, the growth inhibition in assay [1] and in assay [4] was 99% (active) throughout. Also, the inhibition in assay [2] is -6%; in assay [3], 0%. Besides, the outcome in assay [5], in assay [6], in assay [7] and in assay [8] was inactive.
As for `c1ccc(-c2nc(NC3CCCCC3)cc(C3CC3)n2)nc1`, the figures for the growth inhibition in assay [1] and in assay [4] were 76% (active) and 97% (active), respectively. Also, the inhibition in assay [2] is 35%; in assay [3], 2%. Moreover, the outcome in assay [5], in assay [6], in assay [7] and in assay [8] was inactive.
Take `O=C(NCc1ccc(C(=O)N2CCC(N3CCCCC3)CC2)cc1)c1cc(-c2cccc(C(F)(F)F)c2)ccc1O`: the growth inhibition was 58% (active) in assay [1] and 100% (active) in assay [4]. For the same molecule, the inhibition was -3% in assay [2] and 1% in assay [3]. The result in assay [5], in assay [6], in assay [7] and in assay [8] was inactive.
With `O=C(Nc1cc(F)cc(F)c1)NC1CCN(CCCCCNC(=O)[C@@H]2C[C@H]2c2ccc(Cl)c(Cl)c2)CC1`, the figures for the growth inhibition in assay [1] and in assay [4] were 6% and 102% (active), respectively. For the same molecule, the results for the inhibition in assay [2] and in assay [3] were 49% and 6%, respectively. Moreover, the result in assay [5], in assay [6], in assay [7] and in assay [8] was inactive.
As to `CC1CN(Cc2cccc(F)c2)CCN1c1ccc(NC(=O)c2cccs2)cc1` (stereo not given), the growth inhibition in assay [1] and in assay [4] was 96% (active) each time. Moreover, the inhibition in assay [2] was -1%; in assay [3], -2%. The outcome in assay [5], in assay [6], in assay [7] and in assay [8] was inactive.
As for `CNCc1ccc(-c2cccc(CNCc3ccc(-c4ccccc4)cc3)c2)c(C(=O)OC)c1`, the growth inhibition was 19% in assay [1] and 92% (active) in assay [4]. Besides, the inhibition in assay [2] was 25%; in assay [3], 3%. Further, the result in assay [5], in assay [6], in assay [7] and in assay [8] was inactive.
As for `COc1cccc(C(=O)Nc2sc3c(c2C(N)=O)CCCC3)c1OC`, the growth inhibition in assay [1] was 8%; in assay [4] it was 99% (active). Besides, the inhibition in assay [2] is 6%; in assay [3], -2%. Besides, the result in assay [5], in assay [6], in assay [7] and in assay [8] was inactive.
As for `O=C(Nc1ccc(C(F)(F)F)cc1)c1ccc(NCCCN2CCCCCC2)c([N+](=O)[O-])c1`, the growth inhibition in assay [1] was 98% (active); in assay [4] it was 102% (active). The inhibition in assay [2] was 42%; in assay [3], -5%. Further, the outcome in assay [5], in assay [6], in assay [7] and in assay [8] was inactive.
For `CCCc1cc(OC)c(CC2c3cc(O)c(C)cc3CCN2C)cc1OC` (stereo not given), the growth inhibition was 89% (active) in assay [1] and 99% (active) in assay [4]. The inhibition in assay [2] is 32%; in assay [3] it was -2%. Further, the outcome in assay [5], in assay [6], in assay [7] and in assay [8] was inactive.
With `CC(CCc1ccccc1)NCC(O)c1ccc2c3c(cccc13)C(=O)N2C` (stereo not given), the growth inhibition was 57% (active) in assay [1] and 99% (active) in assay [4]. The inhibition was 37% in assay [2] and -2% in assay [3]. The result in assay [5], in assay [6], in assay [7] and in assay [8] was inactive.
